Source: PubChem BioAssay (NCI)
Where “and” joins values, the source holds several entries; their conditions need not be identical. Identical values can stand only once. About 79,000 compounds went through this panel and 15% of them were active in at least one assay; those are over-represented in the sample as a whole. Calls of active or inactive are those of the source. Cut-off read from the data, not from the text of the source: active = growth inhibition above about 70%; inactive = the rest.

Legend:
[1] = NCI Yeast Anticancer Drug Screen. Data for the rad50 strain (AID 155);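 note: 0% = growth of vehicle-only cultures of the same strain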; settings: S. cerevisiae rad50 strain growth inhibition; at 50.0 µM; active compounds read high
Procedure, shortened: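 Inhibition values express reduced yeast growth in compound-treated cultures relative to vehicle-treated controls.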

[2] = NCI Yeast Anticancer Drug Screen. Data for the mec2-1 strain (AID 157); settings: S. cerevisiae mec2-1 strain, at 50.0 µM, active compounds read high
Procedure, shortened: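 Vehicle-treated cultures served as reference for growth inhibition of compound-exposed mec2-1 yeast.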

[3] = NCI Yeast Anticancer Drug Screen. Data for the sgs1 mgt1 strain (AID 161);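 note: 0% = growth of cultures given vehicle only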; settings: S. cerevisiae sgs1 mgt1 strain, at 50.0 µM, active compounds read high
Procedure, shortened: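 Genetically altered yeast, compound exposure, growth inhibition relative to vehicle.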

[4] = NCI Yeast Anticancer Drug Screen. Data for the cln2 rad14 strain (AID 165);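 note: 0% = growth equal to vehicle treated cultures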; settings: S. cerevisiae cln2 rad14 strain, at 50.0 µM, active compounds read high
Procedure, shortened: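 Each compound was tested on cln2 rad14 yeast. Inhibition of growth was calculated against vehicle-exposed controls.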

[5] = NCI Yeast Anticancer Drug Screen. Data for the bub3 strain (AID 167); settings: S. cerevisiae bub3 mutant strain, at 50.0 µM, active compounds read high
Procedure, shortened: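 Steps: expose the mutant yeast strain to compound; grow alongside vehicle-treated cultures; measure growth; express inhibition against the vehicle cultures.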

[6] = NCI Yeast Anticancer Drug Screen. Data for the mlh1 rad18 strain (AID 175); settings: S. cerevisiae mlh1 rad18 strain growth inhibition; at 50.0 µM; active compounds read high
Procedure, shortened: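 Vehicle-treated cultures served as the reference for growth inhibition in a yeast strain carrying DNA damage repair alterations exposed to each compound.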

Measured: growth inhibition

CC1(C)CCCC(C)(C)N1[P-]C(=O)[P-]N1C(C)(C)CCCC1(C)C.[C-]#[O+].[C-]#[O+].[C-]#[O+].[C-]#[O+].[C-]#[O+].[C-]#[O+].[Fe].[Fe] (stereo not drawn)
inactive: [1] -11.2% | [2] 3.65% | [3] -2% | [4] 13.6% | [5] -5.7% | [6] 8.45%

CCCC1(c2ccccc2)C(=O)NCNC1=O
inactive: [1] -21.8% | [2] -30.4% | [3] -24.3% | [4] -12.2% | [5] -25.4% | [6] -25.1%

CCN1CN(c2ccccc2)C2(CCN(CC(CC3OCCO3)c3ccc(F)cc3)CC2)C1=O (stereo not drawn)
inactive: [1] 28.5% | [2] 32.2% | [3] 51.9% | [4] 13.6% | [5] 47% | [6] 44.6%

CCCCN(CCCC)CCc1ccccc1
inactive: [1] 19.6% | [2] 1.8% | [3] 8.45% | [4] 17.8% | [5] 30.4% | [6] 17%

COc1cc(CCN(C)C)c([N+](=O)[O-])cc1OC
inactive: [1] 7.9% | [2] 21.6% | [3] 19.3% | [4] 17% | [5] 0.2% | [6] 34.7%

Nc1[nH]c(=S)[nH]c(=O)c1Cn1ccnc1
inactive: [1] -20.4% | [2] 0.8% | [3] -23.4% | [4] -17.1% | [5] -11.2% | [6] -33.8%

CN(C)C(=S)Oc1ccc(S(=O)(=O)F)cc1
inactive: [1] 34.2% | [2] 17.2% | [3] 14.6% | [4] 22.6% | [5] 8.65% | [6] 20.9%

CNC(=O)O/N=C/c1cccc(/C=N/OC(=O)NC)c1
inactive: [1] -0.1% | [2] 14.3% | [3] 3.35% | [4] 49.5% | [5] 28.8% | [6] 11.2%

CCOP(=O)(CC(=O)c1ccccc1)OCC
inactive: [1] 10.1% | [2] 1.25% | [3] -18.1% | [4] 0.6% | [5] -1.45% | [6] 20.8%

CC(O)C[N+](=O)[O-] (stereo not drawn)
inactive: [1] 5.35% | [2] 8.65% | [3] -4.6% | [4] -23% | [5] 8.5% | [6] 4.8%

COc1cc([C@@H]2c3cc4c(c(O)c3C[C@H]3COC(=O)[C@@H]32)OCO4)cc(OC)c1OC
inactive: [1] -5.65% and 13.2% | [2] 9.3% and 7.85% | [3] 2.65% and 2.95% | [4] 0.1% and 15.8% | [5] 15.4% and 23.4% | [6] 28.2% and 30.5%

O=C(Cc1ccccc1)Oc1ccc2c(-c3ccccc3)c(C(=O)Nc3ccc(Cl)cc3)c(=O)oc2c1
inactive: [1] 6.75% | [2] 5.2% | [3] 2.2% | [4] 2.6% | [5] -23.4% | [6] 12.8%

C[N+](CCCl)(CCCl)Cc1cc([N+](=O)[O-])cc([N+](=O)[O-])c1
inactive: [1] -6.05% | [2] -3.05% | [3] 8.9% | [4] -8.6% | [5] -1.25% | [6] 5.95%

COc1cccc2c1C(=O)c1c(O)c3c(c(O)c1C2=O)CC(O)(C(C)=O)CC3OC1CC([N+](C)(C)C)C(O)C(C)O1 (stereo not drawn)
active: [1] 97% | [2] 98.5% | [3] 97.9% | [4] 92.5% | [5] 98.3% | [6] 95.8%

O=C(O)C(O)C(O)C(O)C(O)C(O)C(O)CO.[Cd] (stereo not drawn)
inactive: [1] 29.4% and 27.9% | [2] 15.2% and 26.5% | [3] 20.2% and 20.4% | [4] 19.4% and 28.7% | [5] 4.6% and -7.8% | [6] -1.55% and 0.55%

O=C(NP(=O)(N1CC1)N1CC1)c1cc(I)ccc1I
inactive: [1] -2.1% | [2] -1.7% | [3] 1.25% | [4] -27.7% | [5] 12.9% | [6] -14.3%

C#CC1(O)CCC(C(C)(C)C)CC1 (stereo not drawn)
inactive: [1] 10.2% and -5.45% and 20.4% | [2] 6.6% and 25.3% and -12.8% | [3] -7.35% and -4.35% and -1.95% | [4] 7.3% and -22.6% and 7.2% | [5] 9.05% and 10.4% and -10.2% | [6] -17.9% and -4.15% and 10.8%

O=C(OC1CN2CCC1CC2)N(c1ccccc1)c1ccccc1 (stereo not drawn)
inactive: [1] 2.35% | [2] 0.25% | [3] -4.1% | [4] -4.75% | [5] 3.5% | [6] 13.3%

CCCCN1CCC2(CC1)C(=O)NC(=S)NC2=O
inactive: [1] -12.4% | [2] -2.5% | [3] -3.65% | [4] 4.65% | [5] 6.25% | [6] -22.3%

Cc1cccc(C(=O)[O][Pb]([CH3])([CH3])[CH3])c1
inactive: [1] 16.1% | [2] -53.7% | [3] 21% | [4] -20% | [5] -9.65% | [6] 36.2%

CN(CCOC(=O)c1ccc(Br)cc1)[N+](=O)[O-]
inactive: [1] 8.9% | [2] 3.2% | [3] -6.25% | [4] 5.8% | [5] 38.9% | [6] 22.9%

C[CH2][Sn]1([CH2]C)[O]C(=O)[O][Sn]([CH2]C)([CH2]C)[O]1
inactive: [1] -30.1% | [2] 0.95% | [3] -30.2% | [4] -5.05% | [5] -6.05% | [6] -53.3%

Cc1cc(Cl)ccc1OCCCC(=O)O
inactive: [1] 28.4% | [2] 16.2% | [3] 41.5% | [4] 21% | [5] 47.1% | [6] 15.4%

CCCCCCCCCCCC[C@@H](O)[C@H]1CC[C@H]([C@H](O)CCCC[C@H](O)CCCCC[C@@H](O)CC2=C[C@H](C)OC2=O)O1
inactive: [1] 10% | [2] -7.05% | [3] -20.8% | [4] -7.5% | [5] -1.65% | [6] -41.2%

CN1CCC23CC=CCC2C1Cc1ccc([N+](=O)[O-])cc13 (stereo not drawn)
inactive: [1] -4.15% | [2] 11.3% | [3] 7.25% | [4] -3.15% | [5] 2.4% | [6] 35%

Cc1ccc(S(=O)(=O)F)cc1
inactive: [1] 10.4% | [2] -8.7% | [3] 2.1% | [4] -14.7% | [5] -1.3% | [6] 9.5%

COc1ccc2c(c1OC(C)=O)-c1cc(O)cc3c1C(C2)N(C(=O)CN(CCCl)CCCl)CC3 (stereo not drawn)
inactive: [1] 19.6% and 6.5% | [2] 8.65% and 5.4% | [3] 24.7% and -25.4% | [4] 10.8% and -4.95% | [5] 22.2% and -7.95% | [6] -21.7% and -30.4%

CCC1(CC)C(=O)N(C)P(=O)(Oc2ccccc2)N(C)C1=O
inactive: [1] 5.7% | [2] 15.4% | [3] 9.3% | [4] 1.6% | [5] 7.1% | [6] 4.6%

N.N.N.N.O=C([O-])C(=O)O.O=C([O-])C(=O)[O-].[Co+3]
inactive: [1] -2.9% | [2] 1.5% | [3] -10.6% | [4] 13.6% | [5] 11.9% | [6] -11.6%

O=C(NC1CC1)c1c(O)[nH]c(=S)[nH]c1=O
inactive: [1] -3% | [2] -8.2% | [3] -12.8% | [4] 16.6% | [5] -6.15% | [6] -17.1%

C/C=C1/CN2CCC34C(=C(C(=O)OC)C1CC23)Nc1ccc(O)cc14 (stereo not drawn)
inactive: [1] 2.9% | [2] 2.3% | [3] 27.7% | [4] -4.05% | [5] 1.65% | [6] -61%

O=P(OCCCCl)(OCCCCl)C(Cl)(Cl)Cl
inactive: [1] -0.45% | [2] -5.65% | [3] -5.2% | [4] 6.85% | [5] 13.7% | [6] 2.15%

CC12CCC(O)CC1CCC1C2CCC2(C)C(c3ccc(=O)oc3)CC3OC312 (stereo not drawn)
inactive: [1] 35.5% | [2] 31.5% | [3] 66.5% | [4] 48.5% | [5] 48.6% | [6] 60.9%

NC(CSC(c1ccccc1)c1ccccc1)C(=O)O (stereo not drawn)
inactive: [1] 6.3% | [2] 0% | [3] 3.35% | [4] 5% | [5] 13.4% | [6] 3.5%

O=CNc1ccc(Cl)cc1C(=O)c1ccccc1
inactive: [1] 9.8% | [2] -0.35% | [3] 15.2% | [4] 28.8% | [5] 21.6% | [6] 4.4%

CC(=S)N=Cc1c(O)[nH]c(=O)[nH]c1=O
inactive: [1] -6.2% | [2] -6.8% | [3] -10.2% | [4] 21.6% | [5] -7.55% | [6] 9.55%

[C-]#[O+].[C-]#[O+].[C-]#[O+].[C-]#[O+].[Cr].c1ccc([PH+](c2ccccc2)c2ccccc2)cc1.c1ccc([PH+](c2ccccc2)c2ccccc2)cc1
inactive: [1] -4.4% | [2] 8.05% | [3] -8.95% | [4] -3.35% | [5] -5.4% | [6] -1.55%

CCOC(=O)C(C(=O)OCC)P(=S)(S)c1ccccc1 (stereo not drawn)
inactive: [1] 6.2% | [2] -33.9% | [3] -11.2% | [4] 9.2% | [5] -9.6% | [6] -10.1%
